Drawing on PubChem BioAssay, this text covers composite z-score and z-score for six compounds.

Test [1] has as its system Plasmodium falciparum Sir2 (PF13_0152, Sir2A). Put plainly: Plasmodium falciparum Sir2A binding compounds – biochemical, small-molecule microarray, 635 nm fluorescence, primary screen (AID 1098).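 Note: score merges spot fluorescence intensity with its signal-to-noise ratio.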 The note with it: fluorescence 635 nm, higher = more signal.
Test [2] is described as follows: probe aDKK1 binding to arrayed compounds – biochemical, biotinylated probe, 635/667 nm fluorescence, primary screen (AID 1099).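 Note: score merges 667nm spot fluorescence with signal to noise across triplicate slides.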 Conditions: small-molecule microarray, higher = more signal.
The nature of test [3]: probe aCHRDL2 binding to arrayed compounds – biochemical, biotinylated probe, 635/667 nm fluorescence, primary screen (AID 1100). Conditions: small-molecule microarray, higher = more signal.
Test [4] is described as follows: change in splice reporter luminescence, either direction, cell-based, HEK293, spliceosome inhibition project, primary screen (AID 1101).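 Note: HEK293 cells carrying a splicing-competent luciferase reporter gene; test concentration not given here.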 The note with it: HEK293 splicing luciferase reporter, 24 h, higher = more signal, called active from +8 up or from −8 down.
Test [5] has as its target Fibroblast growth factor 10 (Homo sapiens) (UniProt O15520). Description: compounds binding fibroblast growth factor 10 – biochemical, small-molecule microarray, 635 nm fluorescence, primary screen (AID 1102). Conditions: FGF10 binding, fluorescence 635 nm, higher = more signal.
In test [6] the test system is glycogen synthase kinase-3 (GSK3A per assay name; protocol says GSK3B). Put plainly: compounds binding glycogen synthase kinase-3 – biochemical, small-molecule microarray, 635 nm fluorescence, GSK3A, primary screen (AID 1103). Note: the record names both GSK3A and GSK3B. Conditions: fluorescence 635 nm, higher = more signal.
Test [7] deals with Epidermal growth factor receptor (Homo sapiens) (UniProt P00533). Description: compounds binding epidermal growth factor receptor – biochemical, small-molecule microarray, 635 nm fluorescence, primary screen (AID 1104).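 Note: score merges 667 nm emission intensity with spot signal to noise over triplicate slides.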 The note with it: EGFR binding, higher = more signal.
Sequence of Epidermal growth factor receptor (Homo sapiens) (P00533 whole entry, looked up): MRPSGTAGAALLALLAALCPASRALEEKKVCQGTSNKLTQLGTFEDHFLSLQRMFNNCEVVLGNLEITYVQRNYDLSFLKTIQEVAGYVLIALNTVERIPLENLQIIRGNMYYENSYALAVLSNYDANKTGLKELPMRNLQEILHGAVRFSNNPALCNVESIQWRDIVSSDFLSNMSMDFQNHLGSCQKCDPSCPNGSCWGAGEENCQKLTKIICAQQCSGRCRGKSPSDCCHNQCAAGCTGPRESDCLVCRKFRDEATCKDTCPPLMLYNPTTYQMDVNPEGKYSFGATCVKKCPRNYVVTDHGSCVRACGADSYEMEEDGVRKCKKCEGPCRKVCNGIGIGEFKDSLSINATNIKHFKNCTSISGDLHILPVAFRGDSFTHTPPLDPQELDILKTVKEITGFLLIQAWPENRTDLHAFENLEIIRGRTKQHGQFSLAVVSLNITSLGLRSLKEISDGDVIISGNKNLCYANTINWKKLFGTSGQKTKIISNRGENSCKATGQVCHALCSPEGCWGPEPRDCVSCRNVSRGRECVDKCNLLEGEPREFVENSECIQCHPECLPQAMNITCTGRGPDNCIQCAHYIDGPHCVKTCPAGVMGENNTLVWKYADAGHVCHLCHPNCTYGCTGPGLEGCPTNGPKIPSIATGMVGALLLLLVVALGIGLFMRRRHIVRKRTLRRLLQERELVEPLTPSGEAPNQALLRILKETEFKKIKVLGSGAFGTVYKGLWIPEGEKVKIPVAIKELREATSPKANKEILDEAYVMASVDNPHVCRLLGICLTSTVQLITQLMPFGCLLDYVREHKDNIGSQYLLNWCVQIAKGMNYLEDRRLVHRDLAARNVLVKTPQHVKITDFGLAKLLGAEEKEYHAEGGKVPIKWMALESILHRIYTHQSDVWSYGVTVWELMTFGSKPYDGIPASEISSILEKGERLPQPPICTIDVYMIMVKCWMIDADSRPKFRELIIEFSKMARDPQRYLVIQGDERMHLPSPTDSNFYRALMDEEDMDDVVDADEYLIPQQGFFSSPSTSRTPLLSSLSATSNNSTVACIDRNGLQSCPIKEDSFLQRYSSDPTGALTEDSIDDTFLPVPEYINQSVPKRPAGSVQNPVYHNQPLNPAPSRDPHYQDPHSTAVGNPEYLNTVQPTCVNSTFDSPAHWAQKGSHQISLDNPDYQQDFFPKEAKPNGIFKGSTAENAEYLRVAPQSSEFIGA
Test [8] addresses Follistatin-related protein 3 (Homo sapiens) (UniProt O95633). Description: compounds binding follistatin-related protein 3 – biochemical, small-molecule microarray, 635 nm fluorescence, primary screen (AID 1105).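 Note: score merges emission near 667 nm and signal to noise per printed spot across three slides.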 Conditions: FSTL3 binding, higher = more signal.
Test [9] deals with Dickkopf-related protein 1 (Homo sapiens) (UniProt O94907). Put plainly: small molecules binding DKK1 protein – biochemical, small-molecule microarray, 635 nm fluorescence scan, primary screen (AID 1106).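 Note: score merges emission near 667 nm with signal to noise over three replicate slides.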 Conditions: higher = more signal.
Sequence of Dickkopf-related protein 1 (Homo sapiens) (O94907 whole entry, looked up): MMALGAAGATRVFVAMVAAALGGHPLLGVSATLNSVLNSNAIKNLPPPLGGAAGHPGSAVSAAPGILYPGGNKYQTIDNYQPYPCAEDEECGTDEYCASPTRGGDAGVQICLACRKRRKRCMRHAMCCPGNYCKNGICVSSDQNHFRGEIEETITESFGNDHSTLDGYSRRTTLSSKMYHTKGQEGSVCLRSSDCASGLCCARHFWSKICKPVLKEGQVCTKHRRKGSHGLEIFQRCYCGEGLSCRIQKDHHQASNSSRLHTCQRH
Test [10] relates to Inhibin beta A chain (activin A). Put plainly: small molecules binding activin A – biochemical, small-molecule microarray, 635 nm fluorescence scan, primary screen (AID 1107).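 Note: mouse activin A protein probed at 4.33 µg/mL on printed slides; score merges bound-protein fluorescence near 667 nm with spot signal-to-noise.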 The note with it: INHBA, higher = more signal.
For test [11], the system named is Human papillomavirus type 1a protein E7 (residues 44-93). Put plainly: small molecules binding HPV E7 44-93 – biochemical, small-molecule microarray, residues 44-93, 635 nm fluorescence, primary screen (AID 1108).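 Note: E7 fragment applied at 1 µg/mL in TBST for 1 h at 4 C; score combines spot fluorescence with its signal to noise ratio.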 Conditions: fluorescence 635 nm, higher = more signal.
A short description of test [12]: hepatitis C replication reporter changes, two-sided – Huh7 cells, luciferase reporter, HCV replication inhibitor project, primary screen (AID 1109).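 Note: huh7 hepatoma cells harbouring a luciferase neomycin HCV replicon reporter; luciferase luminescence as measure of HCV replicon replication; test concentration not given here.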 Conditions: Huh7 HCV replicon luciferase reporter, 48 h; higher = more signal. Background: Reporter assays use an easily measured gene product as a stand-in for the process of interest.
Test [13] has as its target Left-right determination factor 2 (Homo sapiens) (UniProt O00292). Put plainly: small molecules binding LEFTY2 protein – biochemical, small-molecule microarray, 635 nm fluorescence scan, primary screen (AID 1110). The note with it: higher = more signal.
Test [14] deals with Calmodulin-1 (Homo sapiens) (UniProt P0DP23). Put plainly: small molecules binding calmodulin-1 with EGTA – biochemical, small-molecule microarray, Cy5-labelled CALM1, profiling panel (AID 1111).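 Note: labelled calmodulin applied in Tris saline Tween buffer holding calcium plus EGTA and DTT.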 Conditions: Cy5-CALM1 binding fluorescence, higher = more signal.
For test [15] the target is unchanged. Put plainly: small molecules binding Ca-loaded calmodulin-1 – biochemical, small-molecule microarray, Cy5-labelled CALM1, plus calcium, artefact control for SMM control-protein annotation, profiling panel (AID 1112).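 Note: score merges spot fluorescence with signal to noise from triplicate slides.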 The note with it: Cy5-CALM1 binding fluorescence, higher = more signal.
The nature of test [16]: probe aWnt5a binding to arrayed compounds – biochemical, biotinylated probe, 635/667 nm fluorescence, primary screen (AID 1113).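 Note: score merges 667 nm fluorescence intensity with signal-to-noise per printed feature.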 Conditions: small-molecule microarray, higher = more signal.
Test [17] can be described thus: probe aShh binding to arrayed compounds – biochemical, biotinylated probe, 635/667 nm fluorescence, primary screen (AID 1114).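 Note: probe is biotin-labelled aShh protein from a stem cell growth factor screen; measures binding of labelled protein to compounds printed on the slide; score merges feature fluorescence at 667 nm with signal-to-noise.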 Conditions: small-molecule microarray, higher = more signal.
Test [18] can be described thus: probe aNog binding to arrayed compounds – biochemical, biotinylated probe, 635/667 nm fluorescence, primary screen (AID 1115).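 Note: probe is biotinylated aNog protein used at 0.15 µg/mL for 1 h at 4 C; z-score combines 667 nm fluorescence of each spot with its signal to noise.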 The note with it: small-molecule microarray, higher = more signal.
The target in test [19] is Torsin-1A-interacting protein 1 (Homo sapiens) (UniProt Q5JTV8). Description: compound microarray binding of lysate hLAP1 – cell lysate, small-molecule microarray, COS7 lysate, 635/667 nm fluorescence, primary screen (AID 1116). Conditions: 635 nm fluorescence, higher = more signal.
Sequence of Torsin-1A-interacting protein 1 (Homo sapiens) (Q5JTV8 whole entry, looked up): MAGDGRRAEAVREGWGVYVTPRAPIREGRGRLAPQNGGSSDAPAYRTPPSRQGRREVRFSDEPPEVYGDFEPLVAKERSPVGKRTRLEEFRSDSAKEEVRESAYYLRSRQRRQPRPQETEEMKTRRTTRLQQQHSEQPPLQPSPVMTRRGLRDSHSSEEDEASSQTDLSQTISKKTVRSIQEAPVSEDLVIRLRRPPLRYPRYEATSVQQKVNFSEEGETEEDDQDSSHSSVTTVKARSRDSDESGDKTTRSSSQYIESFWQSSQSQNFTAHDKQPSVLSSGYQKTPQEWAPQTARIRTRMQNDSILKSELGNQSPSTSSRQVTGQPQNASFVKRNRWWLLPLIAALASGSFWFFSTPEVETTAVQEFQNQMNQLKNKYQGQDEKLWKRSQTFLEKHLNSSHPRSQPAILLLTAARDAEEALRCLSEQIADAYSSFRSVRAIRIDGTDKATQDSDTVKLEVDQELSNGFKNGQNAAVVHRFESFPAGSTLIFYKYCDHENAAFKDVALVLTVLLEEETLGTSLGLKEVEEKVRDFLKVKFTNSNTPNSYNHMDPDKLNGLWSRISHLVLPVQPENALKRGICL
Test [20] deals with Alpha-bungarotoxin (Bungarus multicinctus) (UniProt P60615). Put plainly: compounds binding labelled alpha-BTX control protein – biochemical, small-molecule microarray, Alexa647 label, 635/667 nm fluorescence, artefact control for SMM control protein annotation, profiling panel (AID 1117). The note with it: alpha-BTX-A647 binding fluorescence, higher = more signal.
Sequence of Alpha-bungarotoxin (Bungarus multicinctus) (P60615 whole entry, looked up): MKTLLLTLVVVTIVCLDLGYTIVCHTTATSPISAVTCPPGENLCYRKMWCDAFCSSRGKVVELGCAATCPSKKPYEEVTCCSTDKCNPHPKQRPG

Active and inactive are the calls of the source.

Sequence of Follistatin-related protein 3 (Homo sapiens) (O95633 whole entry, looked up): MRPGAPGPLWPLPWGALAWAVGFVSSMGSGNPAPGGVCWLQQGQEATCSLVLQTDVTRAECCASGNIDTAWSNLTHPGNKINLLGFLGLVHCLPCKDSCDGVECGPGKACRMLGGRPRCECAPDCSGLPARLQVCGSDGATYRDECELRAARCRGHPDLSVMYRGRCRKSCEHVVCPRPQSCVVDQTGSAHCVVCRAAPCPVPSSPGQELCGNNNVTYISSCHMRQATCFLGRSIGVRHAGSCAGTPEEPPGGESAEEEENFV
Sequence of Fibroblast growth factor 10 (Homo sapiens) (O15520 whole entry, looked up): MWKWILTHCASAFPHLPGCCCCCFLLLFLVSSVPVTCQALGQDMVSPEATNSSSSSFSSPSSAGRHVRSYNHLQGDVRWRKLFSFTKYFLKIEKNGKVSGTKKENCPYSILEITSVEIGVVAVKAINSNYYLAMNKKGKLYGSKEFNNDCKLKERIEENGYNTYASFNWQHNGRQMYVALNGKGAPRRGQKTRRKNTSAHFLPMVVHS
Sequence of Left-right determination factor 2 (Homo sapiens) (O00292 whole entry, looked up): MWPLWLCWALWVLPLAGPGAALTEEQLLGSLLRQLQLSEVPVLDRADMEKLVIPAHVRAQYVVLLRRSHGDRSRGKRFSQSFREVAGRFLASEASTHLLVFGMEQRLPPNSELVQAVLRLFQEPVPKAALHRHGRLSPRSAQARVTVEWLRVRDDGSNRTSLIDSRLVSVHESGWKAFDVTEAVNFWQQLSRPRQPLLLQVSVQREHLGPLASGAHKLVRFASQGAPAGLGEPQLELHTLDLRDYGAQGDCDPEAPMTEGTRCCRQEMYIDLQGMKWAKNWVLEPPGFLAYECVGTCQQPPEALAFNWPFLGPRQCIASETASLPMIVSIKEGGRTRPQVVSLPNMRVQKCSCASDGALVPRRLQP

As to `CN1C=C(C(=O)OCCS(C)(=O)=O)C(C(=O)OCCS(C)(=O)=O)=CC(CCCO)=CC1C1CC1` (stereo not given), the composite z-score was -0.274 in [1]; -0.209 in test [2]; -0.0925 in test [3]; 0.428 in test [5]; -0.256 in [6]; -0.14 in [7]. For the same compound, the composite z-score in [8] is 0.0695; in test [9], -0.596; in [10], -0.0932; in test [11], 0.117; in [13] it was -0.0097; in test [14] it was 0.0991. In addition, the composite z-score was -0.0416 in test [15]; -0.126 in test [16]; 0.0434 in test [17]; 0.257 in [18]; -0.116 in [19]; 0.198 in test [20]. Moreover, the z-score is 0.788 (inactive) in test [4] and -0.552 in test [12].

With `CC(C)C(=C=CC[C@@H](O)c1ccccc1OCCO)C[C@@H](O)c1ccccn1`, the composite z-score in [1] was 1.52; in test [2], -0.235; in test [3] it was -0.448; in test [5], 1.05; in test [6], 0.556; in [7], 0.141. For the same compound, the composite z-score in test [8] is 0.425; in [9], 0.34; in test [10] it was 0.715; in test [11], 0.752; in test [13] it was 0.28; in test [14], -0.178. The composite z-score in test [15] was -0.34; in [16] it was -0.0751; in [17] it was -0.0553; in test [18], -0.158; in test [19], -0.221; in test [20], 0.125. In addition, the z-score is 0.446 (inactive) in test [4] and -1.14 in [12].

Take `C[N+](C)(C)CCCCCCNC(=O)[C@H]1C[C@H]2C(=O)N3CCC[C@H]3C(=O)N2[C@H]1c1ccc(O)cc1`: the composite z-score in [1] is 1.07; in test [2], -0.258; in [3] it was -0.201; in [5] it was 0.205; in [6], 0.196; in [7] it was -0.278. The composite z-score worked out at 0.196 in test [8]; 0.744 in test [9]; 1.03 in test [10]; 1.41 in test [11]; 0.26 in test [13]; 0.0573 in test [14]. For the same compound, the composite z-score in [15] is -0.965; in test [16] it was -0.178; in test [17], 0.0639; in [18], -0.29; in test [19] it was 0.541; in test [20], -0.37. The z-score in [4] is -0.677 (inactive); in test [12], 0.741.

In the case of `C=CC[C@@H](OC(=O)Nc1ccc(OC)cc1)c1ccc(O)c2ccccc12`, the composite z-score in test [1] is 1.43; in test [2] it was -0.0942; in test [3] it was -0.0826; in test [5], 1.2; in test [6], 1.28; in test [7] it was 1.06. Moreover, the composite z-score turned out to be 1.4 in test [8]; 1.23 in test [9]; 1.07 in [10]; 0.94 in test [11]; 1.07 in [13]; 0.0871 in [14]. The composite z-score in test [15] was -0.738; in test [16], -0.0006; in test [17] it was -0.154; in [18], -0.139; in [19], 0.3; in [20] it was 0.824. For the same compound, the z-score in [4] is -0.806 (inactive); in test [12] it was -3.47.

For the compound `COc1ccc([Si](C)(C)[C@H]2[C@H](CCn3cc([C@H](O)c4ccccc4)nn3)O[C@@]3(C(=O)N(Cc4cccc(N5CCC5=O)c4)c4ccccc43)[C@@H]2C)cc1`, the composite z-score is 1.32 in test [1]; -0.144 in test [2]; -0.206 in test [3]; 0.66 in test [5]; -0.113 in test [6]; -0.0533 in test [7]. The composite z-score is -0.108 in test [8]; -0.0723 in test [9]; 0.714 in test [10]; -0.268 in [11]; 0.183 in [13]; 0.318 in [14]. Moreover, the composite z-score is 0.193 in [15]; -0.114 in [16]; 0.0278 in test [17]; -0.118 in [18]; 0.412 in test [19]; 0.167 in [20]. In addition, the z-score in test [4] was -1.4 (inactive); in [12], -1.73.

Take `CC(C)C(=C=CC[C@H](O)c1ccccc1OCCO)C[C@H](O)c1ccccn1`: the composite z-score in [1] is 1.62; in test [2], 0.0012; in test [3] it was -0.203; in test [5], 0.764; in [6], 0.559; in [7], -0.536. The composite z-score in [8] is -0.0639; in test [9] it was -0.0832; in [10] it was 0.407; in test [11] it was 0.143; in test [13], 0.64; in test [14] it was -0.227. Also, the composite z-score was -0.253 in test [15]; -0.0607 in test [16]; -0.2 in test [17]; 0.381 in test [18]; 0.94 in [19]; 1.38 in [20]. In addition, the z-score in [4] was -0.705 (inactive); in test [12], -0.493.
